Counter-ions that a name gives are not always drawn.
Columns and labels:
Experiment in all cases: Euclidean distance of Cell Painting phenotypic profile (signed KS, 77 features) to DMSO centroid (dimensionless distance); 5 or 10 uM (library dependent); higher = stronger phenotypic change vs DMSO (phenoactivity)
Settings in all cases: 48 h
786-O = tested on: 786-O
Procedure, shortened: (§1)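 Phenoactivity is defined as the Euclidean distance from a compound profile to the median vehicle profile. Each profile comprised 77 Harmony features, scored as signed Kolmogorov-Smirnov statistics versus same-plate vehicle wells, then plate-position corrected, correlation-weighted and replicate-averaged at the top dose. Five cancer lines and one healthy fibroblast line were exposed to library compounds for 48 h at 10 or 5 uM (0.1% DMSO final).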

A549 = tested on: A549
Procedure, shortened: as §1

DU145 = tested on: DU145
Procedure, shortened: as §1

FB = tested on: FB
Procedure, shortened: as §1

HEPG2 = tested on: HEPG2
Procedure, shortened: as §1

OVCAR4 = tested on: OVCAR4
Procedure, shortened: as §1

SMILES	Euclidean distance (786-O)	Euclidean distance (A549)	Euclidean distance (DU145)	Euclidean distance (FB)	Euclidean distance (HEPG2)	Euclidean distance (OVCAR4)
Cc1ccccc1C(=O)Nc1ccc(C(=O)N2CCCC(N(C)C)c3ccccc32)cc1 (stereo not drawn) [Mozavaptan]	0.843	0.928	1.17	0.813	0.445	0.913
C=C1CC[C@H]2C(=C)CC[C@H]3C(=C)C(=O)O[C@@H]3[C@@H]12 [Dehydrocostus Lactone]	6.1	3.77	7.43	3.32	3.68	2.97
CCCCCCCCN=C(N)NC(N)=NCc1ccc(Cl)c(Cl)c1 [Olanexidine Hydrochloride semihydrate]	5.91	4.86	6.25	6.15	3.98	5.78
O=C1c2c(O)ccc(O)c2C(=O)c2c(NCCNCCO)ccc(NCCNCCO)c21 [Mitoxantrone 2HCl]	5.6	5.26	4.77	7.28	5.09	5.15
C=CCc1ccccc1OCC(O)CNC(C)C (stereo not drawn) [Alprenolol hydrochloride]	0.84	0.761	1.36	1.77	0.91	1.07
CCN(CC)CCNC(=O)c1c(C)[nH]c(/C=C2\C(=O)Nc3ccc(-c4csc(-c5ccccc5)n4)cc32)c1C [Amcasertib (BBI503)]	5.91	5.2	7.77	5.61	2.05	2.89
Nc1cccc2c1CN(C1CCC(=O)NC1=O)C2=O (stereo not drawn) [Lenalidomide (CC-5013)]	1.74	1.2	0.79	1.03	0.639	1.15
Nc1ncnc2n[nH]c(Nc3ccc(F)cc3)c12	0.861	2.17	1.25	1.67	0.599	1.4
CO[C@H]1/C=C/O[C@@]2(C)Oc3c(C)c(O)c4c(O)c(c(/C=N/N5CCN(C6CCCC6)CC5)c(O)c4c3C2=O)NC(=O)/C(C)=C\C=C\[C@H](C)[C@H](O)[C@@H](C)[C@@H](O)[C@@H](C)[C@H](OC(C)=O)[C@@H]1C [Rifapentine]	1.24	0.894	1.76	1.72	2.12	1.56
Nc1nc(OCc2cc(Br)cs2)c2[nH]cnc2n1 [Lomeguatrib]	1.07	1.13	1.15	1.29	0.861	1.04
Cc1cc(C)nc(NS(=O)(=O)c2ccc(NC(=S)NC(=O)COc3ccc(Br)cc3Cl)cc2)n1	0.465	0.727	0.713	0.857	2.1	0.759
NCc1ccc(S(N)(=O)=O)cc1 [Mafenide Acetate]	0.874	0.744	1.24	1.07	0.456	0.942
C[C@]12CCC(=O)C=C1[C@@H]1C[C@@H]1[C@H]1[C@@H]3[C@@H]4C[C@@H]4[C@@]4(CCC(=O)O4)[C@@]3(C)CC[C@@H]12 [Drospirenone]	0.972	0.987	0.866	0.787	0.612	0.995
CCC[C@@H]1C[C@@H](C(=O)N[C@@H]([C@H]2O[C@H](SC)[C@H](OP(=O)(O)O)[C@@H](O)[C@H]2O)[C@H](C)Cl)N(C)C1 [Clindamycin Phosphate]	1.64	0.653	0.924	0.907	0.808	1.38
CC(=O)OCC1=C(C(=O)O)N2C(=O)[C@@H](NC(=O)CSC(=NC(C)C)NC(C)C)[C@H]2SC1 [Cefathiamidine]	1.48	0.7	1.41	0.888	0.62	1.82
CC(C)(C)NC(=O)[C@H]1CC[C@H]2[C@@H]3CC[C@H]4NC(=O)C=C[C@]4(C)[C@H]3CC[C@]12C [Finasteride]	1.26	0.717	0.682	0.871	0.391	1.18
CC[C@@H]1/C=C(\C)C[C@H](C)C[C@H](OC)[C@H]2O[C@@](O)(C(=O)C(=O)N3CCCC[C@H]3C(=O)O[C@H](/C(C)=C/[C@@H]3CC[C@H](Cl)[C@H](OC)C3)[C@H](C)[C@@H](O)CC1=O)[C@H](C)C[C@@H]2OC [Pimecrolimus]	1.47	1.85	2.17	2.13	0.886	1.29
Cc1ccc(CNc2ncnc3ccc(-c4ccc(CO)o4)cc23)o1	1.8	1.95	1.67	1.25	2.04	1.67
FC(F)(F)c1ccc(/C=C/c2nc(COc3ccc(CCCCn4ccnn4)cc3)co2)cc1 [Mubritinib (TAK 165)]	0.614	1.76	1.4	1.61	1.89	1.42
CC[C@@H]1C(=O)OC[C@@H]1Cc1cncn1C [Pilocarpine HCl]	1.14	0.624	0.725	0.78	0.698	1.49
O=C(O)[C@@H](S)[C@@H](S)C(=O)O [Succimer]	1.49	1.41	1.53	1.35	0.53	1.55
CC1(C)CC(Oc2ccc(-c3ccc(-c4cn[nH]c4)cc3O)nn2)CC(C)(C)N1 [Branaplam (LMI070)]	2.88	2.86	4.33	3.24	3.03	3.09
CC(=O)O[C@@]12CO[C@@H]1C[C@H](O)[C@@]1(C)C(=O)[C@H](O)C3=C(C)[C@@H](OC(=O)[C@H](O)[C@@H](NC(=O)OC(C)(C)C)c4ccccc4)C[C@@](O)([C@@H](OC(=O)c4ccccc4)[C@H]21)C3(C)C [Docetaxel Trihydrate]	3.61	3.08	3.17	2.26	2.15	2.49

Source: the supplement of paper PMC10127200
